Experimental data published in article PMC10163288.
Not all results are given here. The hit rate among all sequences tested is not known here.

B1: il10ra_site1_sap_15_mot_HHH_b2_04646_000000019_0001_1_20_H_._HHH_b1_08112_af2_0001_0000300009_0000001_0_0001 (protein)
chain: SSSSDVEEEVEELLEQAEELARRGNPEEAYKLLKEAAELASEANDPELQRLVVEVSRRVIGSSSS
B2: il10ra_site1_sap_24_mot_HHH_b1_04771_000000013_0001_40_56_H_._HHH_b2_02918_af2_0001_0000100007_0000001_0_0001 (protein)
chain: SSSSDDEERVKQAIRFARWLLENGDKEAAKRIVEAAQDIARKGGNEELVQELEELEEEIKSSSSS
B3: il10ra_site1_sap_20_mot_HHH_b1_04573_000000273_0001_43_57_H_._HHH_b2_07679_0001_0000100005_0000002_0_0001 (protein)
chain: SSSSSDENEEIYRLLREAAEALANGNPEEAREIVEQAVELAEEANSQVLLFNAEYLLRQINSSSS
B4: il10ra_site1_sap_24_mot_HHH_b1_00999_000000080_0001_41_55_H_._HHH_b1_05694_af2_0001_0000300017_0000001_0_0001_af2pred_dldesign_0_af2pred (protein)
chain: SSSSDPQRVVELIHEANRLVDEGRLDEAERLLEEALRLARAADDAELAAAVEKALAFVRSLSSSS
B5: il10ra_site1_normal_mot_HHH_b1_00999_000000080_0001_41_55_H_._HHH_b1_02815_0001_0000700030_0000002_0 (protein)
chain: SSSSDEEEERSKELLEELEELLRRGDQHRFLRLLQHIVRFAFEVSDEELLHEVWRLAREFGSSSS
B6: il10ra_site1_normal_mot_HHH_b1_05357_000000034_0001_23_39_H_._HHH_b2_00878_af2_0001_0000100001_0000001_0_af2pred_0001 (protein)
chain: SSSSSSDLEEEVEKLLEEAEKIEDQLRLAYVLTRAYAVANRLNDPELRELIREVAKKLSSSSSSS
B7: il10ra_site1_normal_mot_0cd074c2d6d3de76f1399c5a775575d2_0001_1_af2_000000000_0001_16_30_H_._a6da520ff4a02840130205282d0b8d49_0001_0001_0000200007_0000001_0_af2 … (protein)
chain: SREQAILYAAIVASGGDEDRIEHLLEIYYEFTGDPAVKEVLERLRAAKAAGIPAEELLKQLEAEN
B8: il10ra_site1_sap_20_mot_HHH_b1_01886_000000262_0001_1_18_H_._HHH_b1_05552_af2_0001_0000500031_0000001_0_0001_af2pred_dldesign_0_af2pred (protein)
chain: SSSSSDLAAVLAEAEALFARSKTVSPEEKEVILQRIVDLALKHENLEVAKLANELLKELSSSSSS
B9: il10ra_site1_sap_25_mot_2c1a291787c6f40772924d4e9068d803_0001_af2_000000187_0001_34_48_H_._HHH_b2_07308_af2_0001_0000400007_0000002_0_0001_af2pred_0001 (protein)
chain: SSSSSTREEVIKRVIELLREARRIEDPEEREEVLEEAHRLAEEGNNELLKFIVESLERKLSSSSS
B10: il10ra_site1_sap_16_mot_HHH_b2_06643_000000103_0001_1_18_H_._HHH_b2_07694_0001_0000100008_0000001_0_0001_af2pred_0001 (protein)
chain: SSSSSSEEEELAELALRLLVEALQHGDPELREEIKELIEEAEKVGDERVVRLLRAALRALSSSSS
B11: il10ra_site1_normal_mot_8756ee2cf497b5429c717dfc0c0bcfd6_0001_000000186_0001_1_13_H_._HHH_b2_05079_af2_0001_0000100002_0000002_1_af2pred_dldesign_0_af2pred (protein)
chain: SSSSSSELEELKNLIKEIAELLYEGKPEEARELLEKAEELAKKLGNKTALATLDYLRRQIESSSS
B12: il10ra_site1_sap_25_mot_HHH_b2_05323_000000159_0001_1_18_H_._HHH_b1_08298_af2_0001_0000500034_0000001_0_0001 (protein)
chain: SSSSDEELQEAFELLREAVEALLDGNPEEAEKLLEEARKLAEEAGNRLLRWQIEWLLEKVRSSSS
B13: il10ra_site1_normal_mot_HHH_b2_00441_000000147_0001_1_18_H_._HHH_b1_04947_af2_0001_0000200007_0000001_0_af2pred_0001 (protein)
chain: SSSSDEYLKKAIRALFRAIKRAIELGDEEVVRLALKDLRFLAREHNDEEAEELLKELEELLSSSS
B14: il10ra_site1_normal_mot_HHH_b2_00984_000000042_0001_1_20_H_._HHH_b2_07534_0001_0000600066_0000001_1 (protein)
chain: SSSSDEEEKRLEELLEEVRELLERGDPERAARLAQELLRHIFRASDEEALQELWELIKREASSSS
B15: il10ra_site1_normal_mot_HHH_b2_03328_af2_000000127_0001_1_19_H_._HHH_b1_03894_0001_0000100001_0000001_0 (protein)
chain: SSSSSSNELYELSREALELFANGNPEEAQRVVEEAIELAEELGNRVILFTLRHLLRVISSSSSSS
B16: il10ra_site1_normal_mot_HHH_b1_08477_000000091_0001_40_57_H_._HHH_b2_05084_0001_0000800035_0000001_0 (protein)
chain: SSSSDIAEETARFLLEMAERLIEQGNPEYARQALRFALRLARDAGNPELEEEIQKLLEELGSSSS
B17: il10ra_site1_normal_mot_HHH_b2_06857_af2_000000179_0001_42_54_H_._HHH_b2_07752_af2_0001_0000500038_0000002_0 (protein)
chain: SSSSNELHEELYELIRKAAELARNGNPEEAEKVLEEARKIAEELNNELAEFQIRFLERLLSSSSS
B18: il10ra_site1_sap_4_mot_HHH_b2_01447_af2_000000258_0001_1_20_H_._HHH_b1_07772_0001_0000100001_0000002_0_0001 (protein)
chain: SSSSDTRELYRLSREAMELLARGNPEEAEKVLEEAIEIAREAGDFNFLFNLEHVLKVIEQSSSSS
B19: il10ra_site1_sap_15_mot_HHH_b2_05813_000000266_0001_1_19_H_._ems_3hC_1310_0001_af2_0001_0000600040_0000002_0_0001 (protein)
chain: SSSSADEEFEFTREKYEEARELLQNGNPEEAEEVLEEAREYLKEAGNWAALFAVEVLLKQLSSSS
B20: il10ra_site1_normal_mot_HHH_b2_02537_000000065_0001_1_20_H_._HHH_b1_07925_0001_0000100001_0000001_0 (protein)
chain: SSSSTDEVFEFTRRVIEEASELFRNGNPEEAERVLEEAREYLEELGDELALRSVEHLLRAISSSS
B21: il10ra_site1_sap_19_mot_HHH_b1_05214_000000232_0001_38_57_H_._HHH_b2_00758_0001_0000400024_0000001_0_0001 (protein)
chain: SSSSDIRELYELSREAVELRHEGNPEEAEKVVEEAEELARELNNRVLLAVIEWLREAIETSSSSS

target: il10ra, Q13651; experiment: yeast display titration
Sequence (Q13651 whole entry): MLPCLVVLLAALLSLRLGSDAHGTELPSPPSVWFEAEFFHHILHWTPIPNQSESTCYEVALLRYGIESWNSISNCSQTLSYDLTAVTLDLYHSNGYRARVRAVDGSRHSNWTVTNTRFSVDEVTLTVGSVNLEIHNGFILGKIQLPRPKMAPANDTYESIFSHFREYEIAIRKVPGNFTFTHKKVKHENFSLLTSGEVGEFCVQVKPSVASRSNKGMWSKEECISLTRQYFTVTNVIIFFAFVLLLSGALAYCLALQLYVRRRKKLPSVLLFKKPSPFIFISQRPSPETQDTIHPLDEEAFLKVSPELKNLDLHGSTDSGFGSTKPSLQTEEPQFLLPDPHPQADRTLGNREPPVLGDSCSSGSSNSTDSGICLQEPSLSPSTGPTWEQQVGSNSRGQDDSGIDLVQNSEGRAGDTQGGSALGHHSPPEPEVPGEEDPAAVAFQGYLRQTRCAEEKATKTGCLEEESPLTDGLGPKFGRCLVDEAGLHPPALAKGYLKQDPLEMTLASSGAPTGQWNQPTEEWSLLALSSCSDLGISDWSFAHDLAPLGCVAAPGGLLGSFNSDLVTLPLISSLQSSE

| Binder | apparent Kd |
| --- | --- |
| B1 | no binding seen (inactive) |
| B2 | no binding seen (inactive) |
| B3 | no binding seen (inactive) |
| B4 | no binding seen (inactive) |
| B5 | no binding seen (inactive) |
| B6 | no binding seen (inactive) |
| B7 | no binding seen (inactive) |
| B8 | no binding seen (inactive) |
| B9 | no binding seen (inactive) |
| B10 | no binding seen (inactive) |
| B11 | no binding seen (inactive) |
| B12 | no binding seen (inactive) |
| B13 | no binding seen (inactive) |
| B14 | no binding seen (inactive) |
| B15 | no binding seen (inactive) |
| B16 | no binding seen (inactive) |
| B17 | no binding seen (inactive) |
| B18 | no binding seen (inactive) |
| B19 | no binding seen (inactive) |
| B20 | no binding seen (inactive) |
| B21 | no binding seen (inactive) |
